These results are taken from PubChem BioAssay.

The assay can be described thus: JC-1 mitochondrial potential readout, lung cancer cells – cell-based, A549, JC-1 fluorescence, basal, 24 h, 100 nL, profiling panel (AID 1138).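 Also: A549 lung adenocarcinoma cells under basal conditions with no added stimulus; test concentration not given here.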 Conditions: higher = more signal.
The compound `CCCC=C(CCC)[C@@H](NS(=O)(=O)c1ccc(-c2ccccc2)cc1)c1ccc(C(=O)OC)cc1` came in with a z-score of -2.58.
Next, `COc1ccc([Si](C)(C)[C@@H]2[C@@H](CC(=O)N(CCO)Cc3ccccc3)O[C@]3(C(=O)N(Cc4cccc(N5CCC5=O)c4)c4ccccc43)[C@H]2C)cc1`: -0.282; `CCC1=C2CN(Cc3ccccc3Br)[C@@H]([C@@H](O)Cc3ccccc3)C2C=CCC1` (stereo partly specified): -0.7; `CO[C@H]1COC(=O)[C@H](C)COC(=O)[C@H](Cc2ccccc2)NC(=O)CC=C[C@H]1C`: 1.71.
In the case of `Cc1ccc(S[C@]2(C(=O)NC3CC3)CC(=O)N(Cc3cc(C(F)(F)F)cc(C(F)(F)F)c3)[C@@H]2c2ccc(CO)cc2)cc1`, the z-score was 0.232.
The value for `CCCC[C@@H]1C[C@H]1[C@@H](NC(=O)c1cccs1)c1ccc(Cl)cc1` was -0.363.
Next, `COC(=O)C(CC#Cc1ccc2c(c1)[C@]1(C(=O)N2)[C@H](C(=O)N2CCCCCCC2)[C@H]2C(=O)O[C@H](c3ccccc3)[C@H](c3ccccc3)N2[C@@H]1c1ccc(O)cc1)C(=O)OC`: -1.03.
The value for `CC(C)N1CC=CC23O[C@@H]4/C=C\CCCOC(=O)C4[C@H]2C(=O)N(CCO)[C@@H]3C1=O` (stereo partly specified) was 1.77.
In turn, `O=C1O[C@H](c2ccccc2)[C@H](c2ccccc2)N2[C@H]1[C@@H](C(=O)NC[C@H](O)c1ccccc1)[C@]1(C(=O)Nc3ccc(C#CC4=CCCCC4)cc31)[C@H]2c1ccc(OCCO)cc1` registered a z-score of -1.76.
Next, `Cc1ccc(S[C@]2(C(=O)NC(C)C)CC(=O)N(C3Cc4ccccc4C3)[C@@H]2c2ccc(CO)cc2)cc1`: 0.186.
Next, `Cc1ccc(S[C@]2(C(=O)NCCCN(C)C)CC(=O)N(Cc3ccccc3)[C@@H]2c2ccc(CO)cc2I)cc1`: 3.68; `COc1ccc([C@H]2C[C@H]3C(Br)=C[C@]2(OC)C(=O)[C@]32CO2)cc1`: -1.02.
Next, `COC(=O)[C@H]1[C@@H]2COc3ccccc3[C@H]2N[C@H]1C(=O)OC`: 0.603; `C=CC[C@]1(C(N)=O)N=C(c2ccc(OCCCO)cc2)O[C@H]1c1ccccc1CN=[N+]=[N-]`: 0.766.
In turn, `CC(C)[Si](OCC[C@H]1O[C@]2(C(=O)N(Cc3ccccc3)c3ccccc32)[C@@H](C)[C@@H]1[Si](C)(C)O)(C(C)C)C(C)C` showed a z-score of -0.761.
As to `CC(C)[Si](OCCCNS(=O)(=O)c1ccc(Br)cc1)(C(C)C)C(C)C`, the z-score was -0.87.
The value for `C=CCOC(=O)[C@@H]1[C@H]2C(=O)O[C@H](c3ccccc3)[C@H](c3ccccc3)N2[C@H](c2ccc(OCCOC(=O)[C@H]3C[C@H]4C(=O)N[C@@H](CCCCNC(C)=O)C(=O)N4[C@H]3c3ccc(O)cc3)cc2)[C@@]12C(=O)Nc1ccc(I)cc12` was -0.815.
Turning to `C[C@]1(C(=O)NCCN2CCOCC2)c2ccccc2C(=O)N(Cc2ccccc2)[C@H]1c1ccc(CO)cc1`, the z-score was -1.19.
Next, `C=CCN(C(=O)C1N(c2ccc(CCO)cc2)C(=O)C2C(C(=O)O)C3C=CC21O3)C(C)(C)C` (stereo unspecified): -0.112; `CCOC(=O)C[C@H]1[C@H](OC(=O)Cc2ccc3c(c2)OCO3)[C@@H](NC(=O)c2ccc3ccccc3c2)c2cc(OCCCO)ccc2N1C(=O)Cc1ccc(OC)cc1`: 0.751.
On to `COc1ccc([Si](C)(C)[C@H]2[C@H](CCO)O[C@@]3(C(=O)N(Cc4ccc(N5CCCCC5=O)cc4)c4ccccc43)[C@@H]2C)cc1`, for which the z-score stood at 1.33.
Next, `COc1cc(CO)cc(I)c1O[C@H]1C=C(C(=O)NCCO)C[C@@H](N(CC2CCCCC2)C(=O)c2cc3ccccc3oc2=O)[C@@H]1O`: 0.272; `COC(=O)C1=CC(c2ccc(CO)cc2)=CC(C2CC2)N(Cc2sc3ccccc3c2Cl)C=C1C(=O)OC` (stereo unspecified): 2.04; `CSCC[C@@H]1NC(=O)CC=C[C@@H](C)COC(=O)[C@H](CCSC)NC(=O)CC=C[C@@H](C)COC1=O`: 1.01.
The value for `COC(=O)[C@@]1(Cc2ccc(OC)cc2)[C@H]2c3cc(C(=O)N(C)C)n(CCc4ccc(OC)c(Br)c4)c3C[C@H]2CN1C(=O)c1ccccc1` was 0.37.
Next, `COCC(=C=CC[C@H](O)c1ccc(OCCO)cc1)C[C@H](O)c1ccccn1`: 1.92; `O=C(NCc1ccccc1)[C@@]1(Cc2ccccc2)COC(c2ccc(OCCCO)cc2)=N1`: -1.56; `CO[C@@H]1COC(=O)[C@H](C)NC(=O)CC=C[C@@H](C)[C@H](OC)COC(=O)[C@H](C)NC(=O)CC=C[C@H]1C`: 1.64.
In turn, `CCCC=C(CCC)[C@@H](NS(=O)(=O)c1ccc(C(F)(F)F)cc1)c1ccc(-c2ccccc2)cc1` returned a z-score of 1.89.
Take `CC(C)(C)OC(=O)CC[C@]1(C(=O)N2CCCCC2)N=C(c2ccc(OCCCO)cc2)O[C@H]1c1ccccc1`: the z-score is 1.98.
The compound `CC(=O)NCCCC[C@@H]1NC(=O)[C@@H]2C[C@H](C(=O)NCCCCCNC(=O)CS)[C@H](c3ccc(O)cc3)N2C1=O` yielded a z-score of 1.18.
On to `C=CCC(OC(C)=O)[C@@H]1[C@@H](N(Cc2ccc(-c3cccc(C(F)(F)F)c3)o2)C(=O)Cc2ccc(F)cc2)c2cc(OCCCO)ccc2N1C(=O)c1ccc(-c2ccccc2)cc1` (stereo partly specified), for which the z-score is 1.74.
`CO[C@]12C=C(Br)[C@@H](C[C@@H]1c1ccccc1)[C@@]1(CO1)C2=O` yielded a z-score of 0.704.
With `COCCOC(=O)N1C(=O)[C@@]2(c3cc(C#CCC(C(=O)OC)C(=O)OC)ccc31)[C@H](c1ccccc1OCCO)N1[C@H](c3ccccc3)[C@H](c3ccccc3)OC(=O)[C@H]1[C@@H]2C(=O)N1CCCCCCC1`, the z-score is -0.729.
Next, `CCOC(=O)C1=CC[C@@H](c2ccccc2)N(S(=O)(=O)c2ccc(C)cc2)[C@H]1C`: 3.66; `O=C1c2ccccc2[C@](Cc2ccccc2I)(C(=O)NCC(F)(F)F)[C@H](c2ccc(CO)cc2)N1Cc1ccccc1C(F)(F)F`: 1.67.
